An excerpt weighted towards active compounds, which were near 18% of everything screened.
TDP1 cell CPT: DT40-hTDP1 cell growth loss with CPT; AID 686979; chicken DT40 Tdp1-/-;hTDP1 cells + 20 nM CPT, ATP luminescence, 48 h; Potency, µM (titrated, usually from 46.2 µM), hits mostly inhibitors; 12% of 420,000 active; also: nearly all actives have a fitted effect of over 55% in size
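Chicken DT40 Tdp1-/- cells complemented with human TDP1, 400 cells/well, exposed to compounds plus 20 nM camptothecin for at least 48 h at 37 C; viability read as ATP content by CellTiter-Glo luminescence.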
RORg inh: ROR gamma (mouse) transcription inhibition | P51450 | 5.4% of 310,000 active | Potency, µM (titrated, usually from 53.6 µM), most hits filed as inhibitors | Drosophila S2 Gal4-RORgamma UAS-luciferase reporter, 20 h; also: nearly all actives have a fitted effect of over 60% in size
Target sequence (P51450 whole entry, looked up, the tested form may be a part): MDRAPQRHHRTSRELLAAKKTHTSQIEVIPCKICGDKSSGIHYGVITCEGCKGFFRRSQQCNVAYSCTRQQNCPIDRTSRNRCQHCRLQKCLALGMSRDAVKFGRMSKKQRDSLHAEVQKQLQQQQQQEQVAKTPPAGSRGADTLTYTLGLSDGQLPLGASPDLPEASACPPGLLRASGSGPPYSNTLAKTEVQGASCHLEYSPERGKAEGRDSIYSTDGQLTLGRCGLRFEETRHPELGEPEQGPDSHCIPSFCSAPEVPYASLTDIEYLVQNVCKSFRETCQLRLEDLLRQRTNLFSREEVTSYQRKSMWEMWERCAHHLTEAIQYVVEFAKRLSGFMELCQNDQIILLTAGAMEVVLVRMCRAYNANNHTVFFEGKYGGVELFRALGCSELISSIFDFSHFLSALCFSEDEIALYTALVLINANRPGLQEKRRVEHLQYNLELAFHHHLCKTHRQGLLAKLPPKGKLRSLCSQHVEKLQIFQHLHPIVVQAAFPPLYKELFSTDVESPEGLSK
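In this cell-based reporter format, copper sulfate (700 uM final) drives Gal4–ROR gamma fusion expression from a metallothionein promoter in Drosophila Schneider cells; compounds preincubated 1 hr, reporter read after 20 hr at ambient temperature.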
IL-1B inflam inh: inhibitors of inflammasome signaling (IL-1 beta secretion) | THP-1 LPS/ATP IL-1B secretion, AlphaLISA, 16 h; stronger effect = lower value | activity change, % at 57.5 µM | 4.7% of 360,000 active | AID 743279; in the data active = activity change below about -50%; inconclusive = mostly about -30% to -49%
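Secreted IL-1B measured by AlphaLISA bead assay after 16 h compound exposure of THP-1 cells; compounds (final up to 57.5 uM) added 1 h before LPS (250 ng/mL) and ATP (1.25 mM) stimulation; lower signal means less secretion.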
LDHA inh: inhibitors of human lactate dehydrogenase A; activity change, % (values are at about 110 or 230 µM); AID 1347041; purified LDHA, NADH/diaphorase-resazurin fluorescence; stronger effect = lower value; 0.15% of 480,000 active; in the data active = activity change below about -30%; inconclusive = mostly about -25% to -30%
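Remaining NADH was detected by diaphorase (0.133 mg/mL) converting 37 µM resazurin to fluorescent resorufin, read at 0 and 20 minutes. The preceding 5-minute room-temperature reaction used 2 nM LDHA, 0.2 mM sodium pyruvate and 0.06 mM NADH at pH 7.4.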
TDP1 cell noCPT: qHTS for Inhibitors of human tyrosyl-DNA phosphodiesterase 1 (TDP1): qHTS in cells in absence of CPT | DT40 Tdp1-/- hTDP1 cells, no CPT, ATP luminescence, 48 h | Potency, µM (titrated, usually from 46.2 µM), actives largely listed as inhibitors | 15% of 420,000 active; also: nearly all actives have a fitted effect of over 55% in size
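Readout: luminescence from CellTiter-Glo after 30 min in the dark at RT. Cells: DT40 Tdp1-/- with stable hTDP1, 400/well. Exposure: compounds alone, ≥48 hr, 37 °C.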
VP16 counter: Gal4-VP16 reporter inhibition counter-screen; Potency, µM (top dose mostly 53.6 µM), usual class: inhibitors; Drosophila S2 Gal4-VP16 UAS-luciferase, luminescence, 20 h; 3.5% of 310,000 active; AID 2546;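 also: Gal4-VP16 expression switched on by copper sulfate through the metallothionein promoter; nearly all actives have a fitted effect of over 50% in size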
A number is an active result; - = inactive; ? = inconclusive; . = not tested or not shown; [ ] = dose if it differs, or a comment. Unless noted, calls follow the shape of the dose curve; as a rule, active = well fitted curve in the direction sought with a large enough effect; inconclusive = small, poorly fitted or top-dose-only effect, or another doubt; inactive = no such curve, though single readings can be large; an effect the other way counts as inactive or inconclusive.

SMILES	TDP1 cell CPT	RORg inh	IL-1B inflam inh	LDHA inh	TDP1 cell noCPT	VP16 counter
O=C(COC(=O)/C=C/c1ccc(S(=O)(=O)N2CCOCC2)cc1)NCc1ccc(Cl)cc1	?	-	-	-	26µM	-[10 µM]
CCN(CC)S(=O)(=O)c1ccc(Cl)c(NC(=O)c2ccccc2C)c1	?	-	-	-	23.1µM	-
O=[N+]([O-])c1ccc(-c2nn(-c3ccccc3)cc2/C=N/n2c(-c3ccncc3)n[nH]c2=S)cc1	?	-	-	-	18.4µM	-
Cn1c(=O)c2c(ncn2CCC(=O)NC2CCCCC2)n(C)c1=O	.	.	.	-	.	.
CCc1noc(C)c1C(=O)N(CC)c1nc2c(C)cccc2s1	?	.	-	-	18µM	.
CC(C)CCNC(=O)c1cccc(S(=O)(=O)N2CCc3ccccc32)c1	14.6µM	-	-	-	?	-
CC1=C(C(=O)N2CCOCC2)CC(CC(=O)NC(c2ccccc2)c2ccccc2)C(=O)N1CCC1=CCCCC1 (stereo unspecified)	?	.	-	-	?	.
O=c1c2ccccc2nc(COc2ccccc2)n1/N=C/c1c[nH]c2ccccc12	?	?	-	-	16.4µM	-
COc1cccc(C(=O)CC(=O)C(=O)Nc2ccc(C)cc2Cl)c1	?	?	-	-	?	?
CC(C)c1ccc(NC(=O)Nc2nc(C(N)COCc3ccccc3)cs2)cc1 (stereo unspecified)	16.4µM	.	?	-	14.6µM	.
CS(=O)(=O)N(Cc1csc(-c2cccs2)n1)C1CCN(C(=O)c2cccc(Cl)c2)CC1	.	.	.	-	.	.
O=C(O)c1cc(/C=C/c2csc(-c3ccc(Cl)cc3)n2)nc2ccccc12	.	.	.	-	.	.
O=C(/C=C/c1ccccc1[N+](=O)[O-])Oc1ccccc1	.	-	.	.	.	-
Cc1oc(=O)c(NC(=O)c2ccccc2)cc1C(=O)c1ccccc1	?	?	-	-	?	13µM
COc1ccc(C)cc1NC(=O)c1cccc(C(=O)Nc2cc(C)ccc2OC)c1	15µM	?	?	-	10µM	-
CCSC(=O)N1c2ccc(OC)cc2C=CC1C#N (stereo unspecified)	0.0082µM	.	-	-	0.0052µM	.
CCOC(=O)C(=CNc1ccc(-c2ccco2)c(Cl)c1)C(=O)OCC	20.6µM	-	-	-	16.4µM	-
CSCCC(C(=O)Nc1c(C)cccc1C)n1c(-c2cnc(C)cn2)nc2ccccc21 (stereo unspecified)	?	.	-	-	16µM	.
CCOC(=O)c1c(C)[nH]c(CCC(=O)NCc2cccc(C)c2)c1C	?	.	.	-	16.4µM	.
CC(C)N(C)CCNC(=O)Nc1ccccc1C(F)(F)F	.	.	.	-	.	.
CCOC(=O)c1c(C)n(-c2ccc(C)cc2)c2c(C(C(C)=O)C(=O)O)c(Br)c(O)c(O)c12 (stereo unspecified)	23.1µM	-	-	-	23.1µM	-
CCCN(CCC)c1ccc(C=O)cc1	.	.	.	-	.	.
CCOC(=O)C1CCN(C(=O)c2ccc(CN(c3ccccc3)S(C)(=O)=O)cc2)CC1	.	.	.	-	.	.
COc1ccc(N(C(=O)c2cccc(C)c2)S(=O)(=O)c2ccc(C)cc2)cc1	18.4µM	.	.	-	?	.
Cc1cccc(N2CCN(C(=O)C3CCN(S(=O)(=O)Cc4ccccc4)CC3)CC2)c1C	7.3µM	.	.	-	9.2µM	.
SMILES	TDP1 cell CPT	RORg inh	IL-1B inflam inh	LDHA inh	TDP1 cell noCPT	VP16 counter
O=C(OCC1(COC(=O)c2ccc(F)cc2)CCCC(COC(=O)c2ccc(F)cc2)(COC(=O)c2ccc(F)cc2)C1=O)c1ccc(F)cc1	.	.	.	-	.	.
CC(C)(C)c1ccc(-c2nnc(SCc3nc4ccccc4o3)o2)cc1	.	.	.	-	.	.
Cc1noc2ncnc(N3CCN(c4cccc(Cl)c4)CC3)c12	16µM	?	-	-	9.2µM	?
COC(=O)C1=C(CN2CCN(C(C)C)CC2)NC(=O)NC1c1ccc(C)cc1 (stereo unspecified)	.	.	.	-	.	.
O=C(NCC1CCN(C2CCCC2)C1)Nc1ccccc1 (stereo unspecified)	.	.	.	-	.	.
COc1ccccc1CN1CCN(Cc2ccc3ccccc3c2)CC1	?	-	-	-	?	-
O=C(Nc1cccc(S(=O)(=O)N2CCCCCC2)c1)c1n[nH]c(=O)c2ccccc12	.	.	.	-	.	.
CCN1CCN(C(=O)c2ccc3c(c2)N(Cc2ccc(F)cc2)C(=O)c2ccccc2S3(=O)=O)CC1	?	.	.	-	?	.
Cc1cc(NC(=O)Cn2nnc3sc4c(c3c2=O)CCCC4)no1	-	-	-	-	-	-
Cc1oc2cc(OCC(=O)NCc3cccs3)ccc2c(=O)c1Oc1ccccc1	.	.	.	-	.	.
CCC1=NN(C(=O)c2ccc(C)cc2)C(O)(c2ccc(Br)cc2)C1 (stereo unspecified)	?	?	-	-	?	13µM
O=C(NCc1ccccc1)C(c1cccc2ccccc12)n1c(=O)c(-c2ccccc2)nc2ccccc21 (stereo unspecified)	13µM	.	-	-	?	.
CCOc1ccccc1/C=C/C(=O)c1ccc(Cl)cc1	?	-	-	-	16.4µM	-
CC(C)(C)c1ccc(/C=N/NC(=S)NC2CCCCC2)cc1	15µM	1.1µM	-	-	12µM	3.2µM
CC(=O)c1c(C)[nH]c(C(=O)OCC(=O)c2c(N)n(C)c(=O)n(C)c2=O)c1C	.	-	.	.	.	-
COc1cccc(C(=O)CC(=O)C(=O)Nc2cc(OC)c(OC)c(OC)c2)c1	.	-	.	.	.	-
CC1(C(=O)NC2CCCCCCC2)CCC(=O)N1CCN1CCOCC1 (stereo unspecified)	-	-	-	-	-	-
Cc1ccc(-c2cc(-c3ccc(C)c(C)c3)n(-c3ccc(C)c(C)c3)n2)cc1C	.	.	.	-	.	.
COC(=O)c1cc(OC(=O)/C=C/c2ccc3ccccc3n2)cc(C(=O)OC)c1	.	.	.	-	.	.
CCCCc1c(C)c(C#N)c2[nH]c3ccccc3n2c1=O	23µM	?	-	-	16µM	?
COC(=O)c1ccc(COc2cccn3c(N(C)C(=O)CCC4CCCC4)c(C)nc23)cc1	18.4µM	.	-	-	20.6µM	.
Cc1cc(C)cc(NC(=O)CCNC(=O)C2CCCC2)c1	.	.	.	-	.	.
S=C(NCc1ccc(Cl)cc1)Nc1ccc2ccccc2c1	.	.	.	-	.	.
CSc1ccc(CN(C)C(=O)CN2C(=O)NC3(CCCC3)C2=O)cc1	-	.	-	-	-	.
CCOc1ccc(NC(=S)Nc2cc(OC)c(Cl)cc2OC)cc1	14.6µM	10µM	-	-	?	22.4µM
COc1cc(OC)c(C(=O)Nc2nc(C)c(C)s2)cc1OC	.	.	.	-	.	.
O=C(O)CCNS(=O)(=O)c1cccc(C(F)(F)F)c1	.	.	.	-	.	.
CC1CCN(Cc2c(C(=O)N/N=C/c3ccc(C(C)C)cc3)nnn2-c2nonc2N)CC1	?	-	-	-	?	-
O=C1N[C@H](Cc2ccccc2)COC(=O)[C@H](Cc2ccc(F)cc2)C/C=C\C[C@@H]1CC(=O)N(CCO)Cc1ccccc1	?	.	?	-	16µM	.

High-throughput results: PubChem, National Center for Advancing Translational Sciences (NCATS)
